This is an account of results in PubChem BioAssay (Tox21).

Inconclusive results are not listed. Activity calls are given as the source filed them. Calls follow the shape of the dose curve; as a rule, active = well fitted activation curve with a large enough effect in the signal ratio in the repeat runs (not every such curve was filed as active); inconclusive = weak or mixed curves, or effect the other way; inactive = flat fitted curve, though single readings scatter; the % refers to the signal ratio.
% is scaled to controls: 0 for no effect and ±100 for the full control effect.

Chain of Estrogen receptor beta (Homo sapiens) (Q92731 whole entry, looked up): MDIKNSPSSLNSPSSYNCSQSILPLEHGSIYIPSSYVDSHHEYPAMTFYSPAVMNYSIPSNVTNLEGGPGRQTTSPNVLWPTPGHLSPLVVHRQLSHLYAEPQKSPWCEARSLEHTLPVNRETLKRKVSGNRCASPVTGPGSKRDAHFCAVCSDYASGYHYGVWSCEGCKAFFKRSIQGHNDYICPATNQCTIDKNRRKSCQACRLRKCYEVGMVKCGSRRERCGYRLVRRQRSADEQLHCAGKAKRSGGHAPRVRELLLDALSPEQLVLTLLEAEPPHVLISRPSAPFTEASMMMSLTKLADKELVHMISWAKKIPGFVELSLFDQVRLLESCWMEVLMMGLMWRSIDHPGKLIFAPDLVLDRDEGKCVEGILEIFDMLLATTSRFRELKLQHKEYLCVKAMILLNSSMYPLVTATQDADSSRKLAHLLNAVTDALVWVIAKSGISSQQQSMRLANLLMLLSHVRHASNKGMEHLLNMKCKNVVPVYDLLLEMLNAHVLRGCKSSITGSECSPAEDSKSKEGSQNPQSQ

The assay concerns the target Estrogen receptor beta (Homo sapiens) (UniProt Q92731). Put plainly: qHTS assay to identify small molecule agonists of the estrogen receptor beta (ER-beta) signaling pathway (AID 1259377). The note with it: ER-beta-UAS-bla HEK293T, beta-lactamase FRET ratio, 16 h; series mostly up to 92.4 µM; activation: at the top concentration. The source says: U.S. Tox21 Program National Center for Advancing Translational Sciences [NCATS] NIH Chemical Genomics Center [NCGC] U.S. Environmental Protection Agency [EPA] National Institutes of Environmental Health Sciences [NIEHS] National Toxicology Program [NTP] U.S. Food and Drug Administration [FDA] Tox21 Assay Overview: Estrogen receptor (ER), a nuclear hormone receptor, plays an important role in development, metabolic homeostasis and reproduction. Two subtypes of ER, ER-alpha and ER-beta, have similar expression patterns with some uniqueness in both types. Endocrine disrupting chemicals (EDCs) and their interactions with steroid hormone receptors like ER causes disruption of normal endocrine function. To identify the compounds that activate ER signaling, an ER beta-UAS-bla GripTite cell line (Life technologies, Madison, WI, USA) containing a beta-lactamase reporter gene under the control of an Upstream Activator Sequence (UAS) was used to screen Tox21 10K compound library.
Tox21 Assay Protocol Summary: ER-beta-UAS-bla HEK293T cells were dispensed at 2,000 cells/5 uL of assay medium containing 2% charcoal stripped FBS per well into black wall/clear-bottom 1536-well plates using a Multidrop Combi (ThermoFisher Scientific, Waltham, MA) dispenser. After the assay plates were incubated at a 37C and 5% CO2 for 6 hr, 23 nL of compounds dissolved in DMSO, positive controls or DMSO only was transferred to the assay plate by a Pintool station (Kalypsys, San Diego, CA). The plates were incubated at 37C and 5% CO2 for 16 hr. Then 1 uL of LiveBLAzerTM B/G FRET substrate was added using a BioRAPTR FRD (Flying Reagent Dispenser, Aurora Discovery, San Diego, CA). After the plates were incubated at room temperature for 2 hours, fluorescence intensity was measured by an Envision plate reader (PerkinElmer, Shelton, CT).
In the case of `Cc1ccc(C=O)cc1C`, the “activation” value was 6.38% (inactive).

`O=C(O)Cc1ccc(Cl)cc1Cl`: the “activation” value is 1.14% (inactive).

As for `CCC(C=O)CC`, the “activation” value was 0.356% (inactive).

On to `CC(=O)NCc1c(I)c(NC(C)=O)c(I)c(C(=O)O)c1I`, for which the “activation” value was 0.182% [at 42.5 µM] (inactive).

As to `O=C1CCCC(=O)O1`, the “activation” value is 9.29% (inactive).

Consider `Cc1ccc2c(c1)OCC(=O)CO2`, for which the “activation” value was 10.9% (inactive).

On to `C#CC(C)N(C)C(=O)Nc1ccc(Cl)cc1` (stereo not given), for which the “activation” value is -1.53% (inactive).

For `BrCCCCCBr`, the “activation” value is 3.47% (inactive).

Consider `CCCC(=O)C(C)=O`, for which the “activation” value is -0.163% (inactive).

On to `Cc1ccccc1C(=O)Nc1ccc(C(=O)N2CCCC(N(C)C)c3ccccc32)cc1` (stereo not given), for which the “activation” value was -0.941% [at 42.5 µM] (inactive).

Consider `OCCC(F)(F)C(F)(F)C(F)(F)C(F)(F)C(F)(F)C(F)(F)C(F)(F)C(F)(F)F`, for which the “activation” value was 3.49% (inactive).

For the molecule `O=C(O)c1ccc(Cl)cc1Cl`, the “activation” value is 5.66% (inactive).

`CC(=O)N[C@@H](CCC(=O)O)C(=O)O`: the “activation” value was 2.75% [at 42.5 µM] (inactive).

`COCCc1ccc(OCC2CO2)cc1` (stereo not given): the “activation” value is -0.458% [at 42.5 µM] (inactive).

For `CC/C=C\CC1=C(C)CCC1=O`, the “activation” value is -0.265% (inactive).

Turning to `CC(C)OC(=O)CCCCC(=O)OC(C)C`, the “activation” value is -0.738% (inactive).

In the case of `O=P(O)(O)OP(=O)(O)O`, the “activation” value was -1.15% (inactive).

With `C=C(C)C(=O)OCCOP(=O)(O)OCCOC(=O)C(=C)C`, the “activation” value is 8.55% (inactive).

On to `CCOC(=O)CC(=O)c1ccccc1`, for which the “activation” value is -1.05% (inactive).

On to `C[C@@H](Oc1ccc(CNC(=O)c2cccnc2Oc2ccc3c(c2)OCO3)c(F)c1)C(=O)O`, for which the “activation” value is 0.566% (inactive).

Turning to `COc1cc2c(cc1OC)[C@@H]1CC(=O)[C@@H](CC(C)C)CN1CC2`, the “activation” value is -0.458% [at 42.5 µM] (inactive).

Take `CC(C)CCCCOC(=O)c1ccccc1C(=O)OCCCCC(C)C`: the “activation” value is -0.595% (inactive).

On to `O=C(OCc1ccccc1)C(=O)OCc1ccccc1`, for which the “activation” value was -2.64% (inactive).

On to `C=C(C)C(=O)OCC(C)(C)COC(=O)C(=C)C`, for which the “activation” value is 0.0516% (inactive).

`CCO[Si](CCCS)(OCC)OCC`: the “activation” value is -0.398% (inactive).

With `C[C@H](N)[C@H](O)c1cccc(O)c1`, the “activation” value was -0.964% [at 42.5 µM] (inactive).

`CC(N)C(=O)OC(C)(C)Cc1ccc(Cl)cc1` (stereo not given): the “activation” value was 2.49% [at 42.5 µM] (inactive).

For the molecule `O=C(O)C(=O)Cc1ccccc1`, the “activation” value was 0.619% (inactive).

Take `COc1ccc(C2CNC(=O)C2)cc1OC1CCCC1` (stereo not given): the “activation” value was 5.16% [at 42.5 µM] (inactive).

As for `Cc1cc(Cl)c(C)cc1Cl`, the “activation” value is 8.97% (inactive).

For the molecule `COC(=O)CCc1ccc(OCC(O)CNC(C)C)cc1` (stereo not given), the “activation” value was -3.68% [at 42.5 µM] (inactive).

`CCCCCOC(=O)CCC`: the “activation” value is 3.92% (inactive).

As for `Cc1cccc2nccnc12`, the “activation” value is -0.973% (inactive).

On to `O=S(=O)(O)c1ccc2cc(O)c(S(=O)(=O)O)cc2c1`, for which the “activation” value was -0.177% (inactive).

For `CCCCCCCCCCCCCC`, the “activation” value was -0.449% (inactive).

For the molecule `O=C(O)c1cc(Br)c(O)c(Br)c1`, the “activation” value is 0.199% (inactive).

Regarding `Cc1cccc(C)c1NC(=O)c1ccccc1C(=O)O`, the “activation” value was -0.216% [at 42.5 µM] (inactive).

`CC(C)=CCOC(=O)c1ccccc1`: the “activation” value was 9.99% (inactive).

Consider `CC(S)C(=O)NCC(=O)O` (stereo not given), for which the “activation” value was -0.414% [at 42.5 µM] (inactive).

In the case of `CN(C)C(=O)CNC(=O)Cc1ccccc1`, the “activation” value was -3.66% [at 42.5 µM] (inactive).
